# Experimental data as given in PubChem BioAssay AID651815 (National Center for Advancing Translational Sciences (NCATS), 2012).
# Hit rate of the full screen: of about 2,100 compounds, about 1,100 (52%) were called active. Another 29% or so got no clear call; they are omitted. So high a share suggests a set chosen from earlier hits. The list shows a part of the results. Unmarked numbers belong to inactive results. The call rests on the fitted dose curve; in most records, active means well fitted inhibition curve with a large enough effect; inconclusive means small, poorly fitted or top-dose-only effect; inactive means no such curve, though single readings can be large or run the other way.
# Target: DNA dC->dU-editing enzyme APOBEC-3F (Homo sapiens) (UniProt Q8IUX4)
# Assay: qHTS for inhibitors of Vif-A3F interactions: Cherry picks counterscreen; further: nearly all actives have a fitted effect of over 65% in size
# Settings: HeLa A3F-eYFP/Vif cells, eYFP fluorescence, 24 h; series mostly up to 46.1 µM; activity, negative = inhibitor: at the top concentration
# Method in brief: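 Rescue of Vif-driven A3F-eYFP degradation read as cellular eYFP fluorescence after 24 h compound exposure (several concentrations) in stable HeLa cells; MG132 (2 mM stock) as positive control.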
# On the % scale 0 is the no-effect control and ±100 the full control effect; potency means the concentration at half of the fitted maximal effect.
# DNA dC->dU-editing enzyme APOBEC-3F (Homo sapiens), sequence (Q8IUX4 whole entry, looked up): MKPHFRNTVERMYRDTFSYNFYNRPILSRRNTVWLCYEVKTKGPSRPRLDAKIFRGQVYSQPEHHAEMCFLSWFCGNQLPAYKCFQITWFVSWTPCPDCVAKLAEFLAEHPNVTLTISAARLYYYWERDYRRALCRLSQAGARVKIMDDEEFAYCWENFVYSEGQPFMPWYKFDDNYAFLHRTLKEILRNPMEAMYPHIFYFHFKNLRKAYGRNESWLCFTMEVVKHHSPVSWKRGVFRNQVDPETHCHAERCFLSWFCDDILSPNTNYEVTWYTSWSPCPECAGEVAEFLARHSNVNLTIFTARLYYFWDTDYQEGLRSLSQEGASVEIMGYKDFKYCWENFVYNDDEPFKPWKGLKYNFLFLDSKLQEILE
SMILES,Potency,"activity, negative = inhibitor"
Cc1noc(C)c1COc1ccc(C(=O)NNC(=O)c2ccccc2F)cc1,9.94 µM (active),
CCOC(=O)c1cnc(-n2nc(C)cc2C)nc1NNc1nc(-c2ccccc2)cc(-c2ccccc2)n1,,9.12%
CN(C)c1ccc(/C=N/NC(=O)c2cc(-c3ccc4c(c3)OCO4)n[nH]2)cc1,15.8 µM (active),
CCc1cc[n+](-c2nc3ccccc3nc2[N-]S(=O)(=O)c2ccc(Br)s2)cc1,8.2 µM (active),
COc1ccc(C(=O)N/N=C/c2cc(Br)ccc2O)cc1OC,,16.9%
CCOC(=O)c1cc(-c2ccccc2C)n(CC2CC(c3ccc(OC)cc3)=NO2)n1 (configuration not stated),,10.9% [at 36.9 µM]
COc1ccc2oc(=Nc3ccccc3)c(-c3nc4ccccc4[nH]3)cc2c1,20.6 µM (active),
CN(C)c1ccc(/C=C2\Oc3ccc(C#Cc4cccc(N)c4)cc3C2=O)cc1,15.8 µM (active),
N#CC1=C(N)Oc2cc(N)ccc2C1c1cccc(Br)c1 (configuration not stated),1.98 µM (active),
COc1ccc(NC(=O)C2(C)Cc3c(-c4cccc(NC(C)=O)c4)ccnc3O2)cc1 (configuration not stated),2.8 µM (active),
N#Cc1cccc(NC(=O)CSc2ccc3c4c(cccc24)C(=O)c2ccccc2-3)c1,11.6 µM (active),
Cc1c(N=C2N=C(NC(=O)c3cccs3)c3ccccc32)c(=O)n(-c2ccccc2)n1C,14 µM (active),
CCOc1cc(C#N)c(NC(=O)c2cccnc2)cc1OCC,3.53 µM (active),
CCOC(=O)N1CCN(C(=O)c2ccccc2-c2ccccc2)CC1,2.8 µM (active),
COc1ccc(/C=N/NC(=O)c2[nH]nc3c2CCc2ccccc2-3)cc1OC,4.98 µM (active),
Cc1cccc(N2CCN(Cc3cn(C)nc3-c3ccccc3F)CC2)n1,6.27 µM (active),
CCOC(=O)/C=c1/s/c(=C/c2ccc3cc(OC)ccc3c2)c(=O)n1CC(=O)NCC1CCCO1 (configuration not stated),18.4 µM (active),
CN1/C(=C\C=C(/C#N)C(=O)Nc2ccc(Cl)cc2)C(C)(C)c2ccccc21,5.59 µM (active),
COc1cc(/C=C2\C(=N)N3N=CSC3=NC2=O)cc(Br)c1OC(=O)c1ccco1,,28.5%
CN(C)c1ccc(/C=C/c2cc(N(C)C)nc3ccccc23)cc1,8.2 µM (active),
Cc1ccc(Nc2nc(Cl)c(C=O)s2)cc1Cl,18.4 µM (active),
CCCCOc1ccc2c(c1)/C(=C(\C(Cl)=C(Cl)Cl)[N+](=O)[O-])N2,,-6.09%
N#CC1=C(N)Oc2cc(N)ccc2C1c1cccc(F)c1 (configuration not stated),2.5 µM (active),
COc1cccc(/C=N/NC(=O)c2[nH]nc3c2CCc2ccccc2-3)c1,2.5 µM (active),

SMILES,Potency,"activity, negative = inhibitor"
Nc1c(C(=O)c2ccccc2)sc2nsc(SCCN3CCCC3)c12,14 µM (active),
O=C(N/N=C/c1ccsc1)c1cc(-c2cccs2)nc2ccccc12,15.8 µM (active),
COC(=O)CCS(=O)(=O)c1nc(-c2ccccc2)cc(C(F)(F)F)n1,12.5 µM (active),
O=C(CC1CC2CCC1C2)Nc1nc(-c2ccccn2)cs1 (configuration not stated),,17.2%
S=C(NCc1ccco1)Nc1ccc(Cl)cn1,,6.55%
Cc1c(Cl)cccc1-c1ccc(/C=C(\C#N)c2nc3ccccc3[nH]2)o1,16.4 µM (active),
COc1cc(C(=O)N/N=C/C2CC=CCC2)cc(OC)c1OC (configuration not stated),,-4.4% [at 36.9 µM]
COc1ccc(-c2ccc3c(c2)S(=O)(=O)c2cccc(C(=O)NCCOc4ccccc4)c2C3=O)cc1OC,14 µM (active),
CCOc1cc(/C=C(/C#N)C(=O)Nc2ccc(O)cc2)cc(Br)c1O,15.8 µM (active),
COc1cc(C(=O)c2ccc3c(c2)OCO3)cc(OC)c1OC,7.04 µM (active),
O=C(C(=O)N1CCN(c2ccccc2Cl)CC1)c1c[nH]c2ccccc12,,-0.112% [at 36.9 µM]
Cc1c(/C=N\NC(=O)c2cc3ccccc3o2)c2ccccc2n1C,5.59 µM (active),
O=C1Nc2ccc(Br)cc2C12NNc1ccccc1O2 (configuration not stated),14 µM (active),
N#C/C(=C/c1ccc(N2CCOCC2)o1)c1ccc(Cl)cc1,4.61 µM (active),
O=[N+]([O-])c1cc(-c2nc(-c3ccccc3)no2)ccc1NCc1ccco1,13 µM (active),
CN1CCN(c2ccc([N+](=O)[O-])cc2C(=O)c2ccc(Br)cc2)CC1,4.98 µM (active),
Cc1ccc(NC(=O)c2ccc(NCC3CCCO3)c([N+](=O)[O-])c2)cc1Cl (configuration not stated),20.6 µM (active),
O=Cc1sc(Nc2ccccc2)nc1Cl,16.4 µM (active),
Cc1cc(C)cc(Oc2nc(C(F)(F)F)nc3ccccc23)c1,11.2 µM (active),
ClCC1NCC(c2ccccc2Cl)c2c1[nH]c1ccccc21 (configuration not stated),,-5.25%
Cc1c(=O)n(OCc2ccc(Cl)cc2)c2ccccc2[n+]1[O-],,-16.2% [at 36.9 µM]
O=C1/C(=C/c2ccc(N3CCCC3)cc2)NC(=S)N1C1CC1,14.6 µM (active),
COc1ccc(C(=O)NC(=S)NCc2cccnc2)cc1Cl,,6.65%
